In all, about 33,000 sequences were measured (“E-score (-0.5 to 0.5)”: median about -0.0014, highest 2% from about 0.25 on). The list comes from a sample in which the highest values are over-represented; it also holds similar and randomly drawn sequences.
These sequences were tested against T1, Cad1 (UniProt P24813) (assay: PBM E-score (8-mer binding enrichment) (E-score (-0.5 to 0.5)); higher = stronger / more preferred TF binding). Conditions: protein concentration: 100 nM; construct: GST-full length.
T1 sequence: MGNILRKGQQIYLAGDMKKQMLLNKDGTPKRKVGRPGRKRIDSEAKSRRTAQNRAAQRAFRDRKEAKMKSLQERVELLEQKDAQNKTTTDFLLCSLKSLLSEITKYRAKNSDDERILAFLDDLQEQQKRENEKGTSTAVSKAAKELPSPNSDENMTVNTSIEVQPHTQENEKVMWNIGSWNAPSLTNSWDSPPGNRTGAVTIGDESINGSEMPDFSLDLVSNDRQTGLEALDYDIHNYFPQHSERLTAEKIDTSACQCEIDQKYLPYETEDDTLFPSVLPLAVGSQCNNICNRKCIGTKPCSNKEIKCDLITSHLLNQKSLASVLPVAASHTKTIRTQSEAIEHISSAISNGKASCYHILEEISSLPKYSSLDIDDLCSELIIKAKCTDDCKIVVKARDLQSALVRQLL
Protocol: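 Universal 'all 10-mer' protein binding microarrays (Agilent AMADID 015681) probed with GST-tagged S. cerevisiae TFs (full-length or DBD) made by in vitro transcription/translation (PURExpress), about 100-200 nM. Bound TF was detected with fluorescent anti-GST. Each ungapped 8-mer (which stands for itself and its reverse complement) is scored by the PBM enrichment score (E-score), a modified Wilcoxon-Mann-Whitney statistic from -0.5 to +0.5, computed with the Universal PBM Analysis Suite. Scale: above 0.35 generally sequence-specific binding.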
TATCATGA was tested, and the “PBM E-score” value was 0.16. For ACTATATC, the “PBM E-score” value was 0.109. In the case of GTGTTAAC, the “PBM E-score” value is reported as 0.168. In the case of CGGGGAAA, the “PBM E-score” value is reported as 0.0522. For GAAGAACA, the “PBM E-score” value was 0.121. With GAAATCGA the “PBM E-score” value was 0.0829. ATTAACAA was tested, and the “PBM E-score” value was 0.201. In the case of CCAGTCTC, the “PBM E-score” value is reported as -0.286. For TGCACTAA, the “PBM E-score” value was 0.32. In the case of CGTGATTC, the “PBM E-score” value is reported as -0.021. ATTATAAA was tested, and the “PBM E-score” value was 0.276. CGAGCTTA was tested, and the “PBM E-score” value was 0.214. For ACTCTAAG, the “PBM E-score” value was -0.094. With CCCGCGGC the “PBM E-score” value was 0.0319. With CGAACTCC the “PBM E-score” value was 0.0429. In the case of CCAATTGA, the “PBM E-score” value is reported as 0.0388. For AGATAGAC, the “PBM E-score” value was 0.0347. In the case of CATAACGG, the “PBM E-score” value is reported as -0.00107. For CACTAGTA, the “PBM E-score” value was 0.0511. With ATATATAT the “PBM E-score” value was 0.295. With CTGCTGAA the “PBM E-score” value was 0.0549. In the case of AGGTACCC, the “PBM E-score” value is reported as -0.138. In the case of GTTTAATA, the “PBM E-score” value is reported as 0.189. TATATACA was tested, and the “PBM E-score” value was 0.209. CGATCCGC was tested, and the “PBM E-score” value was 0.163. With ACCAGGCA the “PBM E-score” value was -0.169. With ACTAACTA the “PBM E-score” value was 0.00503. AATCTCCC was tested, and the “PBM E-score” value was -0.277. With GAGGTTCA the “PBM E-score” value was 0.0769. With TCATGTCA the “PBM E-score” value was 0.139. With CTTAATAC the “PBM E-score” value was -0.0147. With CAACACTA the “PBM E-score” value was 0.19. For CATAAACC, the “PBM E-score” value was -0.0325. In the case of ATAATTTA, the “PBM E-score” value is reported as 0.236. With GTTCGAAA the “PBM E-score” value was 0.241. For CTGACAAA, the “PBM E-score” value was 0.444. In the case of AGGAAGTC, the “PBM E-score” value is reported as -0.225. With GAATCGTA the “PBM E-score” value was 0.0597. GCGAAATA was tested, and the “PBM E-score” value was -0.0552. CCTGACTA was tested, and the “PBM E-score” value was 0.351. TCAGAGAA was tested, and the “PBM E-score” value was -0.0244. With ATGGCCAA the “PBM E-score” value was -0.046. In the case of ACGGCATA, the “PBM E-score” value is reported as 0.16. With ATATCAAC the “PBM E-score” value was 0.253. For CTTCACGC, the “PBM E-score” value was 0.26. For CACGCACG, the “PBM E-score” value was -0.131. With GTGTTTAA the “PBM E-score” value was 0.233. ATTTGTTC was tested, and the “PBM E-score” value was 0.265. With ATGTTTTC the “PBM E-score” value was 0.268. With ATTAATGC the “PBM E-score” value was 0.167. In the case of ATCGGTAG, the “PBM E-score” value is reported as 0.0904. For CTCTAGTC, the “PBM E-score” value was -0.388. For AAGGCACA, the “PBM E-score” value was -0.0665. ACGAATTA was tested, and the “PBM E-score” value was 0.0763. In the case of ACAATTAT, the “PBM E-score” value is reported as 0.267. With AAACTAAA the “PBM E-score” value was 0.141. In the case of CTTACGTA, the “PBM E-score” value is reported as 0.328. CTAGTAAA was tested, and the “PBM E-score” value was 0.0669. For AAAATTGT, the “PBM E-score” value was 0.167. For GTATTAGA, the “PBM E-score” value was 0.26. In the case of CCTCGCGA, the “PBM E-score” value is reported as 0.121. In the case of ACTAATTG, the “PBM E-score” value is reported as 0.197. For ATCCTTCA, the “PBM E-score” value was -0.174. For TTTATAAA, the “PBM E-score” value was 0.261. CGGACGAC was tested, and the “PBM E-score” value was -0.0294. For TAGCGCGA, the “PBM E-score” value was 0.211. ATTCGCAC was tested, and the “PBM E-score” value was 0.00983. GTTGGTAA was tested, and the “PBM E-score” value was 0.19. In the case of AAGTGCTA, the “PBM E-score” value is reported as -0.257. In the case of GGGTGGCA, the “PBM E-score” value is reported as -0.124. In the case of AACTAAAA, the “PBM E-score” value is reported as 0.133. With CAGTTACA the “PBM E-score” value was -0.00475. In the case of AGTAGTGG, the “PBM E-score” value is reported as 0.0582. For ACTATTTG, the “PBM E-score” value was 0.101. AATTAATT was tested, and the “PBM E-score” value was 0.285. AATTGATA was tested, and the “PBM E-score” value was 0.206. In the case of ATAATTCC, the “PBM E-score” value is reported as -0.00553. In the case of TAAGTCCA, the “PBM E-score” value is reported as 0.0496. ACTCGCAT was tested, and the “PBM E-score” value was 0.101. In the case of GATATTCA, the “PBM E-score” value is reported as 0.0631. With ACAGACAA the “PBM E-score” value was 0.29. With GGCCTTGA the “PBM E-score” value was 0.0013. In the case of CAACGATA, the “PBM E-score” value is reported as 0.174. With ACATGGAT the “PBM E-score” value was 0.0578. For CTATCATA, the “PBM E-score” value was 0.148. ATATATAC was tested, and the “PBM E-score” value was 0.317. In the case of AGATTTCC, the “PBM E-score” value is reported as 0.185. For CACCACAC, the “PBM E-score” value was 0.151. With CACATAAG the “PBM E-score” value was 0.00562. In the case of AGGCCGAA, the “PBM E-score” value is reported as -0.0603. ACGGATAT was tested, and the “PBM E-score” value was 0.254. In the case of AACTAAAG, the “PBM E-score” value is reported as 0.2. CCCTATAG was tested, and the “PBM E-score” value was -0.143. For AATTACTC, the “PBM E-score” value was 0.239. With ATTCGGGG the “PBM E-score” value was 0.0825. AGGTACAT was tested, and the “PBM E-score” value was -0.172. CGAAAAGC was tested, and the “PBM E-score” value was -0.143. For TGCGAAAA, the “PBM E-score” value was 0.266. TACTAGTA was tested, and the “PBM E-score” value was 0.273. GTGACTCA was tested, and the “PBM E-score” value was -0.0941. CTGATTTC was tested, and the “PBM E-score” value was 0.182. With CTATCAAA the “PBM E-score” value was 0.0734. In the case of CCGACCTC, the “PBM E-score” value is reported as -0.0414. With CAAATTTG the “PBM E-score” value was 0.33. In the case of CGCCCTGC, the “PBM E-score” value is reported as -0.128. For AGGACACC, the “PBM E-score” value was 0.00026. AACGCTTC was tested, and the “PBM E-score” value was -0.0949. For AGCCAGAT, the “PBM E-score” value was -0.239. With TAACTTAA the “PBM E-score” value was 0.259. For ATGCATTA, the “PBM E-score” value was 0.265.
